Measurements: PubChem BioAssay (Tox21)
Several values for one entry are separate records, joined by “and”; a condition that tells them apart may be missing. Identical values can stand only once. Records with an inconclusive call do not appear. Some structures have more than one record in an assay (separate samples or runs), and their calls can disagree. Activity calls are given as the source filed them. The call rests on the fitted dose curve; in most records, active means well fitted curve in the direction sought with a large enough effect in the repeat runs; inconclusive means weak or mixed curves; inactive means no such curve, though single readings can be large; an effect the other way counts as inactive or inconclusive.

Tests used:
[1] = A CellTox Green Cytotoxicity Assay to monitor cytotoxicity in HEK293 cells - 40 hour (AID 1224871); further: nearly all actives have a fitted effect of over 45% in size; further: potency means the concentration at half of the fitted maximal effect
Method in brief: (§1)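 Tox21 screen in HEK293: membrane-impermeant cyanine dye fluoresces on binding dead-cell DNA; compound pinned 5 h post-seeding, plates held at 37 C, signal read repeatedly through 40 h.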

[2] = qHTS RealTime-Glo MT Cell Viability Assay in HEK293 cells - 16 hour (AID 1224872); further: nearly all actives have a fitted effect of over 50% in size; further: potency means the concentration at half of the fitted maximal effect
Method in brief: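 Tox21 10K qHTS, HEK293, 600 cells/well, RealTime-Glo reagent co-dispensed with cells; 5 h preincubation, compound by pintool, 37 C, luminescence at 0–40 h.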

[3] = qHTS RealTime-Glo MT Cell Viability Assay in HepG2 cells - 8 hour (AID 1224873); further: nearly all actives have a fitted effect of over 55% in size
Method in brief: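 HepG2 cells (600/well) mixed with RealTime-Glo MT reagent, settled 5 h at 37 C/5% CO2 before compound addition. Nonlytic NanoLuc luminescence from viable-cell prosubstrate reduction read repeatedly during 40 h treatment at 37 C.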

[4] = qHTS RealTime-Glo MT Cell Viability Assay in HEK293 cells - 40 hour (AID 1224874); settings: RealTime-Glo luminescence; max response: stronger effect = lower value; further: nearly all actives have a fitted effect of over 50% in size; further: potency means the concentration at half of the fitted maximal effect
Method in brief: (§2)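 HEK293 + NanoLuc + prosubstrate, 600 cells/well; 5 h, 37 C/5% CO2; compound 23 nL in DMSO by pintool; 37 C; luminescence read at 0, 8, 16, 24, 32 and 40 h time points.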

[5] = A CellTox Green Cytotoxicity Assay to monitor cytotoxicity in HEK293 cells - 24 hour (AID 1224875); further: series mostly up to about 77 µM; nearly all actives have a fitted effect of over 45% in size
Method in brief: as §1

[6] = A CellTox Green Cytotoxicity Assay to monitor cytotoxicity in HepG2 cells - 16 hour (AID 1224876); further: nearly all actives have a fitted effect of over 45% in size; further: potency means the concentration at half of the fitted maximal effect
Method in brief: (§3)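 Measurements at 0, 8, 16, 24, 32 and 40 h of treatment captured CellTox Green fluorescence in HepG2 cells that had been co-plated with reagent and preincubated 5 h at 37 C/5% CO2.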

[7] = qHTS RealTime-Glo MT Cell Viability Assay in HepG2 cells - 32 hour (AID 1224877); further: nearly all actives have a fitted effect of over 55% in size
Method in brief: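 Cells + NanoLuc/prosubstrate dispensed (600 cells/well) → 5 h at 37 C/5% CO2 → compounds in DMSO transferred → 40 h incubation at 37 C, luminescence read at 0, 8, 16, 24, 32, 40 h.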

[8] = A CellTox Green Cytotoxicity Assay to monitor cytotoxicity in HepG2 cells - 24 hour (AID 1224878); further: nearly all actives have a fitted effect of over 45% in size; further: potency means the concentration at half of the fitted maximal effect
Method in brief: as §3

[9] = A CellTox Green Cytotoxicity Assay to monitor cytotoxicity in HepG2 cells - 40 hour (AID 1224879); further: nearly all actives have a fitted effect of over 40% in size; further: potency means the concentration at half of the fitted maximal effect
Method in brief: as §3

[10] = qHTS RealTime-Glo MT Cell Viability Assay in HEK293 cells - 0 hour (AID 1224880)
Method in brief: as §2
On the % scale 0 is the no-effect control and ±100 the full control effect.

CCC(CO)(CO)COCC(CC)(CO)CO
inactive: Potency [1] | Potency [2] | Potency [3] | max response [4] -1.05% | Potency [5] | Potency [6] | Potency [7] | Potency [8] | Potency [9]

c1ccc2cc3c(ccc4ccccc43)cc2c1
inactive: Potency [1] | Potency [2] | Potency [3] | max response [4] 0.679% | Potency [5] | Potency [6] | Potency [7] | Potency [8]
21.9 µM (active) and inactive: Potency [9]

O=C(OCc1ccccc1)c1ccc(O)cc1
49 µM (active) and inactive: Potency [9]
inactive: Potency [1] | Potency [2] | Potency [3] | max response [4] -24.2% | Potency [5] | Potency [6] | Potency [7] | Potency [8]

C[N+]1([O-])CCOCC1
inactive: Potency [1] | Potency [2] | Potency [3] | max response [4] 0.178% | Potency [5] | Potency [6] | Potency [7] | Potency [8] | Potency [9]

C=C(C)C(=O)O
inactive: Potency [1] | Potency [2] | Potency [3] | max response [4] -0.401% and 9.57% | Potency [5] | Potency [6] | Potency [7] | Potency [8] | Potency [9] | Potency [10]

CC(C)(C)NC(=O)[C@@H]1CN(Cc2cccnc2)CCN1C[C@@H](O)C[C@@H](Cc1ccccc1)C(=O)N[C@H]1c2ccccc2C[C@H]1O
inactive: Potency [1] | Potency [2] | Potency [3] | max response [4] 0.0575% and 0.362% | Potency [5] | Potency [6] | Potency [7] | Potency [8] | Potency [9] | Potency [10]

CCOC(=O)C(C)C(C)=O (stereo not drawn)
inactive: Potency [1] | Potency [2] | Potency [3] | max response [4] -0.314% | Potency [5] | Potency [6] | Potency [7] | Potency [8] | Potency [9] | Potency [10]

NCCCCCC(=O)O
inactive: Potency [1] | Potency [2] | Potency [3] | max response [4] -0.0726% | Potency [5] | Potency [6] | Potency [7] | Potency [8] | Potency [9] | Potency [10]

Nc1nc2ccccc2[nH]1
inactive and 216 nM (active): Potency [9]
inactive: Potency [1] | Potency [2] | Potency [3] | Potency [5] | Potency [6] | Potency [7] | Potency [8]

CCOc1ccc2c(c1)C(C)=CC(C)(C)N2
inactive: Potency [1] | Potency [2] | Potency [3] | max response [4] -10.3% and 3.02% | Potency [5] | Potency [6] | Potency [7] | Potency [8] | Potency [9] | Potency [10]

CCN1CCCC1CNC(=O)c1cc(S(=O)(=O)CC)c(N)cc1OC (stereo not drawn)
inactive: Potency [1] | Potency [2] | Potency [3] | max response [4] 2.04% | Potency [5] | Potency [6] | Potency [7] | Potency [8] | Potency [9] | Potency [10]

CN1C(=O)c2ccc([N+](=O)[O-])cc2C1=O
inactive: Potency [1] | Potency [2] | Potency [3] | max response [4] 0.763% | Potency [5] | Potency [6] | Potency [7] | Potency [8] | Potency [9] | Potency [10]

CCN(CC)c1ccc2c(C)cc(=O)oc2c1
active: Potency [2] 39.2 µM | Potency [4] 39.2 µM
inactive: Potency [1] | Potency [3] | Potency [5] | Potency [6] | Potency [7] | Potency [8] | Potency [9] | Potency [10]

COC(=O)c1cccc(C(=O)OC)c1
inactive and 38.9 µM (active): Potency [1] | Potency [6] | Potency [8]
inactive: Potency [2] | Potency [3] | max response [4] 2.68% and 4.11% | Potency [7] | Potency [10]
inactive and 24.5 µM (active): Potency [9]

C=CC(=O)OCCCCCCCC
inactive: Potency [1] | Potency [2] | Potency [3] | max response [4] 3.71% | Potency [5] | Potency [6] | Potency [7] | Potency [8] | Potency [9] | Potency [10]

CC(C)(O)CCC(C)(C)O
inactive: Potency [1] | Potency [2] | Potency [3] | max response [4] -3.66% | Potency [5] | Potency [6] | Potency [7] | Potency [8] | Potency [9] | Potency [10]
